# Data reported in PubChem BioAssay (Tox21).
# Where “and” joins values, the source holds several entries; their conditions need not be identical. Identical values can stand only once. Results filed as inconclusive are left out. Entries that show only a call come without a potency. Unmarked numbers belong to inactive results. Calls of active or inactive are those of the source. Unless noted, calls follow the shape of the dose curve; as a rule, active = well fitted curve in the direction sought with a large enough effect in the repeat runs; inconclusive = weak or mixed curves; inactive = no such curve, though single readings can be large; an effect the other way counts as inactive or inconclusive.
# Columns and labels:
# [1] = qHTS assay to identify small molecule antagonists of the thyroid receptor (TR) signaling pathway (AID 743065); also: nearly all actives have a fitted effect of over 55% in size; also: potency is read from the fitted curve at half-maximal effect
# Method in brief: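 Antagonism measured as loss of luciferase signal in GH3 cells stably carrying a TRE-luciferase reporter, co-treated with compound and T3 (1 nM final) for 23.5 h at 37 C. Viability was read in the same well by CellTiter-Fluor.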
# [2] = system: thyroid hormone receptor (rat, GH3 cells); assay: qHTS assay to identify small molecule agonists of the thyroid receptor (TR) signaling pathway (AID 743066; calls by dose curve)
# [3] = qHTS assay to identify small molecule antagonists of the estrogen receptor alpha (ER-alpha) signaling pathway - cell viability counter screen (AID 743074; calls by dose curve;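 also: HEK293 cells carrying ER-alpha-UAS-bla reporter stimulated with 17beta-estradiol; nearly all actives have a fitted effect of over 45% in size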; also: potency is read from the fitted curve at half-maximal effect)
# [4] = qHTS assay to identify small molecule antagonists of the estrogen receptor alpha (ER-alpha) signaling pathway using the BG1 cell line - cell viability counter screen (AID 743081);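 also: compound given together with 17beta-estradiol as the ER stimulus; nearly all actives have a fitted effect of over 45% in size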; also: potency is read from the fitted curve at half-maximal effect
# [5] = target: Aromatase (Homo sapiens) (UniProt P11511); assay: qHTS assay to identify aromatase inhibitors (AID 743083); also: nearly all actives have a fitted effect of over 55% in size; also: potency is read from the fitted curve at half-maximal effect
# Sequence of Aromatase (Homo sapiens) (P11511 whole entry, looked up): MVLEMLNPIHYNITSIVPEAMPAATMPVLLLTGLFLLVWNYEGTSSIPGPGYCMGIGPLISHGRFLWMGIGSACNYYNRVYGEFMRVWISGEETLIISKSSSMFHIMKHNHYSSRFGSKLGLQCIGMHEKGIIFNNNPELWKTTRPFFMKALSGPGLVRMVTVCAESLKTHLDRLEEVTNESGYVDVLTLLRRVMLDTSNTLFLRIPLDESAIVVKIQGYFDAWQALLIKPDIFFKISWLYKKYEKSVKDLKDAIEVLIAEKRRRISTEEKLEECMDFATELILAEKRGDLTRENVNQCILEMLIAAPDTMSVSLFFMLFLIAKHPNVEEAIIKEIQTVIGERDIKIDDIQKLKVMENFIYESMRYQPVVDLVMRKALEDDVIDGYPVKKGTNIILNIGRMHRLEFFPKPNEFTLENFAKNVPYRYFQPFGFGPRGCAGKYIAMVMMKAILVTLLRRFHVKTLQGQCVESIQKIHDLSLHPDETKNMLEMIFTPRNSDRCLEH
# [6] = qHTS assay to identify aromatase inhibitors - cell viability counter screen (AID 743084);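 also: cells stimulated with testosterone during compound exposure; nearly all actives have a fitted effect of over 55% in size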; also: potency is read from the fitted curve at half-maximal effect
# [7] = qHTS assay to identify small molecule that activate the aryl hydrocarbon receptor (AhR) signaling pathway - cell viability counter screen (AID 743086); also: nearly all actives have a fitted effect of over 45% in size; also: potency is read from the fitted curve at half-maximal effect
# Method in brief: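 Cytotoxicity counter screen: CellTiter-Fluor signal (30 min, 37 C) in 4000 HepG2 cells/well carrying the DRE-luciferase reporter, following 24 h compound exposure at 37 C.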
# [8] = target: Peroxisome proliferator-activated receptor gamma (Homo sapiens) (UniProt P37231); assay: qHTS assay to identify small molecule agonists of the peroxisome proliferator-activated receptor gamma (PPARg) signaling pathway (AID 743094; active = well fitted activation curve with a large enough effect in the signal ratio in the repeat runs, not every such curve was filed as active; the % refers to the signal ratio)
# Sequence of Peroxisome proliferator-activated receptor gamma (Homo sapiens) (P37231 whole entry, looked up): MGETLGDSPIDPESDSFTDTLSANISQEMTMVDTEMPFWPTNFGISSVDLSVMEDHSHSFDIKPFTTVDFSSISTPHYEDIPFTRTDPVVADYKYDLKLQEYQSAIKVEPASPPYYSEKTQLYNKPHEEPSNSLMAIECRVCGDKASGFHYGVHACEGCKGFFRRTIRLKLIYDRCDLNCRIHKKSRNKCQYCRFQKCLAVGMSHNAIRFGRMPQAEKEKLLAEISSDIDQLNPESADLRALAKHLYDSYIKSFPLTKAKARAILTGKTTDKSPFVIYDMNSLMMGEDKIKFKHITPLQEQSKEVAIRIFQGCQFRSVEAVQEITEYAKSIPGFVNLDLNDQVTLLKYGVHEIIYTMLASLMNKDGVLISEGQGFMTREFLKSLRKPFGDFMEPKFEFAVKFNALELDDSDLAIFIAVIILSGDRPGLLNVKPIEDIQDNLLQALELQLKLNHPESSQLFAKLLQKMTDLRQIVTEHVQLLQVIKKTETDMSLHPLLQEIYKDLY
# Method in brief: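 GeneBLAzer PPARg UAS-bla HEK293H cells carrying a stably integrated beta-lactamase reporter were pre-incubated 5 h at 37C, then exposed to compounds in DMSO for 17 h at 37C; LiveBLAzer B/G FRET substrate was added for 1 h at room temperature and fluorescence read.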
# [9] = target: Peroxisome proliferator-activated receptor gamma (Homo sapiens) (UniProt P37231); assay: qHTS assay to identify small molecule antagonists of the peroxisome proliferator-activated receptor gamma (PPARg) signaling pathway (AID 743191; calls by dose curve; also: nearly all actives have a fitted effect of over 30% in size)
# Method in brief: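 Beta-lactamase reporter under UAS control in HEK293H PPARg-bla cells; compound treatment 17 h at 37C. Read-out: fluorescence intensity after 1 h room-temperature incubation with LiveBLAzer B/G FRET substrate.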
# [10] = qHTS assay to identify small molecule antagonists of the peroxisome proliferator-activated receptor gamma (PPARg) signaling pathway - cell viability counter screen (AID 743194); settings: Potency: co-treated with 50 nM rosiglitazone unless noted; also: nearly all actives have a fitted effect of over 55% in size; also: potency is read from the fitted curve at half-maximal effect
# Method in brief: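 Viability was measured as CellTiter-Glo luminescence in GeneBLAzer PPARg UAS-bla HEK293H cells. These cells had been exposed 17 h at 37 C to compounds together with rosiglitazone at 50 nM final, with the beta-lactamase readout taken in the same wells.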
# [11] = qHTS assay for small molecule agonists of the antioxidant response element (ARE) signaling pathway (AID 743202; active = well fitted activation curve with a large enough effect in the signal ratio in the repeat runs, not every such curve was filed as active; the % refers to the signal ratio)
# Method in brief: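 Quantitative high-throughput format in HepG2 cells bearing an integrated ARE-beta-lactamase reporter. Compound exposure lasted 16 h at 37 C, and fluorescence was read 2 h after adding LiveBLAzer B/G substrate at room temperature.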
# [12] = qHTS assay for small molecule agonists of the antioxidant response element (ARE) signaling pathway - cell viability counter screen (AID 743203; calls by dose curve; also: nearly all actives have a fitted effect of over 55% in size; also: potency is read from the fitted curve at half-maximal effect)
# Method in brief: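 CellSensor ARE-bla HepG2 cells, 2,000 per well, rested 5 hrs at 37C/5% CO2, then exposed to compound in DMSO for 16 hrs; viability read as CellTiter-Glo luminescence after 30 min at room temperature, in the reporter wells.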
# [13] = qHTS assay for small molecule activators of the heat shock response signaling pathway - cell viability counter screen (AID 743209); also: nearly all actives have a fitted effect of over 50% in size; also: potency is read from the fitted curve at half-maximal effect
# Method in brief: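 CellSensor HSE-bla HeLa cells, plated overnight at 37 C/5% CO2, were exposed to compounds in DMSO for 5 h at 37 C. Viability was then read in the same wells by CellTiter-Glo luminescence after 30 min at room temperature.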
# [14] = qHTS assay for small molecule activators of the heat shock response signaling pathway (AID 743210; active = well fitted activation curve with a large enough effect in the signal ratio in the repeat runs, with a control signal flat, not every such curve was filed as active; the % refers to the signal ratio;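 also: HeLa cells with beta-lactamase reporter driven by heat shock elements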)
# Method in brief: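 HeLa HSE-bla cells, overnight plating; cpd in DMSO 5 h, 37 C; LiveBLAzer B/G FRET substrate 2.5 h RT; fluorescence intensity read.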
# [15] = qHTS assay to identify small molecule agonists of the peroxisome proliferator-activated receptor delta (PPARd) signaling pathway - cell viability counter screen (AID 743211); also: nearly all actives have a fitted effect of over 55% in size; also: potency is read from the fitted curve at half-maximal effect
# Method in brief: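 Tox21 library compounds, delivered in DMSO, were incubated 17 h with PPARd-bla HEK293H cells; cytotoxicity was taken from CellTiter-Glo luminescence read 30 min after reagent addition.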
# [16] = target: Estrogen receptor (Homo sapiens) (UniProt P03372); assay: qHTS assay to identify small molecule antagonists of the estrogen receptor alpha (ER-alpha) signaling pathway (AID 743069; active = well fitted curve in the direction sought with a large enough effect in the signal ratio in the repeat runs, not every such curve was filed as active; the % refers to the signal ratio)
# Sequence of Estrogen receptor (Homo sapiens) (P03372 whole entry, looked up): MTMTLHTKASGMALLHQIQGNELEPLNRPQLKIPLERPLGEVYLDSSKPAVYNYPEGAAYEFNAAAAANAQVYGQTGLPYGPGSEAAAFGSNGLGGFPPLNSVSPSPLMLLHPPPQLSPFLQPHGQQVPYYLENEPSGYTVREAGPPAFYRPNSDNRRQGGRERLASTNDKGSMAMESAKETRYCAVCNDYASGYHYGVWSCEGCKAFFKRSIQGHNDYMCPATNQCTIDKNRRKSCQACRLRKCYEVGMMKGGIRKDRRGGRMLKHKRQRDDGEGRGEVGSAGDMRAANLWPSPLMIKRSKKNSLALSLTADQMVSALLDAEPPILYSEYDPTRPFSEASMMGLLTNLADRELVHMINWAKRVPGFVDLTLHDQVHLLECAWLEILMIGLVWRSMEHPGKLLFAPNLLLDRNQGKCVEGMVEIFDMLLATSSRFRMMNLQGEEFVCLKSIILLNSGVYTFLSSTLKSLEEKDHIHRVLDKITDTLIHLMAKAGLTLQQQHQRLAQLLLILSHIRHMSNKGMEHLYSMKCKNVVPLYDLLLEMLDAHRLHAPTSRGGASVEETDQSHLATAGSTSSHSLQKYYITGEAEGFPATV
# Method in brief: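 ER-alpha-UAS-bla GripTite HEK293 line; 2% charcoal-stripped FBS overnight; plated, 4 hr 37C/5% CO2; cpd in DMSO + 17beta-estradiol, 18 hr 37C; LiveBLAzer B/G FRET substrate 2 hr RT; fluorescence intensity.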
# [17] = target: Estrogen receptor (Homo sapiens) (UniProt P03372); assay: qHTS assay to identify small molecule agonists of the estrogen receptor alpha (ER-alpha) signaling pathway (AID 743075; calls by dose curve;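 also: HEK293 GripTite cells with ER-alpha and UAS-driven beta-lactamase reporter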)
# [18] = target: Estrogen receptor (Homo sapiens) (UniProt P03372); assay: qHTS assay to identify small molecule agonists of the estrogen receptor alpha (ER-alpha) signaling pathway using the BG1 cell line (AID 743079); settings: BG1Luc4E2 cells, ERE-luciferase agonist, 22 h; activation: at 70.3 µM (top of the series) unless noted; also: nearly all actives have a fitted effect of over 20% in size
# [19] = qHTS assay to identify small molecule antagonists of the estrogen receptor alpha (ER-alpha) signaling pathway using the BG1 cell line (AID 743080; calls by dose curve;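 also: BG1 cells stimulated with 17beta-estradiol alongside compound; nearly all actives have a fitted effect of over 25% in size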; also: potency is read from the fitted curve at half-maximal effect)
# Method in brief: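 After 5 days in phenol-red-free 10% charcoal-stripped FBS medium, BG1-Luc-4E2 cells were seeded, left 24 h at 37 C, co-treated with compounds and 17beta-estradiol for 21.5 h, then assayed for viability and luciferase.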
# [20] = target: Aryl hydrocarbon receptor (Homo sapiens) (UniProt P35869); assay: qHTS assay to identify small molecule that activate the aryl hydrocarbon receptor (AhR) signaling pathway (AID 743085);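 also: HG2L7.5c1 human HepG2 liver cells with stably integrated DRE-driven firefly reporter; nearly all actives have a fitted effect of over 15% in size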
# Sequence of Aryl hydrocarbon receptor (Homo sapiens) (P35869 whole entry, looked up): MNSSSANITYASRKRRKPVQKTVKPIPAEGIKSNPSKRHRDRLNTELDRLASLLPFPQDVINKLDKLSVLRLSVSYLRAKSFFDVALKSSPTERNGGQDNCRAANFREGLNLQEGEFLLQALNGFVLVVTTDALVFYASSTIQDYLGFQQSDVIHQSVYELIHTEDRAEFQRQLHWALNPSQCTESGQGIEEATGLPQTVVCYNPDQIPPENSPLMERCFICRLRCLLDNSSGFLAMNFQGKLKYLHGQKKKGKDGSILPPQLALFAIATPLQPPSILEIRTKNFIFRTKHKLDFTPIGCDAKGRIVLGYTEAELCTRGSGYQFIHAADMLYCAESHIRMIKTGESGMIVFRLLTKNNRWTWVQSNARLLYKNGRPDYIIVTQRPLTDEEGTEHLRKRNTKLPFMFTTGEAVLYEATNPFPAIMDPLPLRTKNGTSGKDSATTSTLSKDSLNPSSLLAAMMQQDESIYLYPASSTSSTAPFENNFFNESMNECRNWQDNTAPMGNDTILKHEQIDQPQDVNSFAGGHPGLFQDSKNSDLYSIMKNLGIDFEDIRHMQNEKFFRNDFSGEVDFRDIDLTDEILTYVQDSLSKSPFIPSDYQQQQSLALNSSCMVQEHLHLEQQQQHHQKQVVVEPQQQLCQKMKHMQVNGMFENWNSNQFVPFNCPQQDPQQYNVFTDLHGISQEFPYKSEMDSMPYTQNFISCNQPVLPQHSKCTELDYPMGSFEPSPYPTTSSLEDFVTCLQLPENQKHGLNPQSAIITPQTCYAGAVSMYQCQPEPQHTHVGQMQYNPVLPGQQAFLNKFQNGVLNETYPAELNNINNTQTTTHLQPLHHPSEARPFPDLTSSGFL
# Method in brief: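 A multiplexed format paired cell viability (CellTiter-Fluor fluorescence) with AhR-dependent luciferase output (ONE-Glo luminescence) in the same wells of HepG2 DRE-luc cells after 24 h compound exposure at 37C.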
smiles,measurement,setting,value
ClC(Cl)(Cl)Br,Potency,[1],inactive
same,Potency,[2],inactive
same,Potency,[3],inactive
same,Potency,[4],inactive
same,Potency,[5],inactive
same,Potency,[6],inactive
same,Potency,[7],inactive
same,Potency,[8],inactive
same,Potency,[9],inactive
same,Potency,[10],inactive
same,Potency,[11],inactive
same,Potency,[12],inactive
same,Potency,[13],inactive
same,activation,[14],-1.07% [at 13.2 µM]
same,Potency,[15],inactive
CS(=O)(=O)NC(=O)c1cc(Oc2ccc(C(F)(F)F)cc2Cl)ccc1[N+](=O)[O-],Potency,[1],inactive
same,Potency,[2],inactive
same,Potency,[3],inactive
same,Potency,[4],inactive
same,Potency,[5],inactive
same,Potency,[6],inactive
same,Potency,[7],inactive
same,Potency,[8],inactive
same,Potency,[10],inactive
same,Potency,[12],inactive
same,Potency,[13],inactive
same,Potency,[14],inactive
same,Potency,[15],inactive
CC(C)(C#N)N=NC(C)(C)C#N,Potency,[16],inactive
same,Potency,[3],inactive
same,Potency,[17],inactive
same,Potency,[18],inactive
same,Potency,[19],inactive
same,Potency,[4],inactive
same,Potency,[5],inactive
same,Potency,[6],inactive
same,Potency,[20],inactive
same,Potency,[7],inactive
same,Potency,[8],inactive
same,Potency,[9],inactive
same,Potency,[10],inactive
same,Potency,[11],inactive
same,Potency,[12],inactive
same,Potency,[13],inactive
same,Potency,[14],inactive
same,Potency,[15],inactive
CCC[CH2][Sn]([Cl])([CH2]CCC)[CH2]CCC,Potency,[1],194 nM (active) and 273 nM (active)
same,Potency,[3],693 nM (active) and 1.55 µM (active)
same,Potency,[19],274 nM (active) and 486 nM (active)
same,Potency,[4],2.74 µM (active) and 1.72 µM (active)
same,Potency,[5],2.74 µM (active) and 2.17 µM (active)
same,Potency,[6],1.54 µM (active) and 3.06 µM (active)
same,Potency,[7],2.17 µM (active) and 3.44 µM (active)
same,Potency,[10],1.38 µM (active) and 1.1 µM (active)
same,Potency,[12],771 nM (active) and 1.09 µM (active)
same,Potency,[13],1.74 µM (active) and 2.75 µM (active)
same,Potency,[15],551 nM (active) and 1.23 µM (active)
C[N+](C)(C)CC(=O)[O-],Potency,[2],inactive
same,Potency,[16],inactive
same,Potency,[3],inactive
same,Potency,[17],inactive
same,Potency,[18],inactive
same,Potency,[19],inactive
same,Potency,[4],inactive
same,Potency,[5],inactive
same,Potency,[6],inactive
same,Potency,[7],inactive
same,Potency,[8],inactive
same,Potency,[10],inactive
same,Potency,[11],inactive
same,Potency,[12],inactive
same,Potency,[13],inactive
same,Potency,[15],inactive
